The target in the experiment is FANCG. As to the kind of experiment: pooled miR-30 sensor sort-seq; sequence = guide strand. The note with it: shRNA.
In turn, TAAGTGTCTCGATTACCTGGGC gave a sensor-assay potency score (higher = more potent) of -0.142.

The sequence ATAGCTTTCTAGGTACAGGGGG displayed a sensor-assay potency score (higher = more potent) of 0.363.

Sequence ATGAAGGCTGCTTAGTGCCTTG had a sensor-assay potency score (higher = more potent) of -0.886.

In the case of AGTAAGTGTCTCGATTACCTGG, the sensor-assay potency score (higher = more potent) is -1.17.

The sequence TTGCAGACTATGGAGGAGCCCT yielded a sensor-assay potency score (higher = more potent) of -1.08.

TTCTACCTCAATGAGAAACTGC displayed a sensor-assay potency score (higher = more potent) of -0.153.

In the case of TTTTCTGGCATCTTCCCACAGC, the sensor-assay potency score (higher = more potent) is -0.807.

TAGCAGCTCCAGACTCTCCAGC: the sensor-assay potency score (higher = more potent) was -0.96.

The sequence TTGGGCACCCAGTTGAACCCAG had a sensor-assay potency score (higher = more potent) of -0.577.

Turning to TACCTCAATGAGAAACTGCGGG, the sensor-assay potency score (higher = more potent) was -0.383.

The sequence TCTCTGTGGATTTCCCATCTTA came in with a sensor-assay potency score (higher = more potent) of -0.461.

The sequence TATAGGAATGGTCACATTCCTA had a sensor-assay potency score (higher = more potent) of -1.18.

Turning to TAAATTCACTAATTGCCACTTT, the sensor-assay potency score (higher = more potent) was found to be 0.314.

With TTGGCCTGTCGAACGAGCCGGT, the sensor-assay potency score (higher = more potent) was -0.452.

As for ATAGAGTCAAGGCATCTTGGGC, the sensor-assay potency score (higher = more potent) was -0.699.

In turn, TGCTGTGTACACCTGGACCAAC gave a sensor-assay potency score (higher = more potent) of -1.61.

For TACAACAGTGCTCTCTGTGGAT, the sensor-assay potency score (higher = more potent) was -0.172.

Sequence TGTGTCTCCAGCACTCTCTCTA displayed a sensor-assay potency score (higher = more potent) of 0.116.

For the sequence TACACCTGGACCAACACAGGCC, the sensor-assay potency score (higher = more potent) was 0.254.

Source of the values: the OligoGym collection.
Also: reference of the scale not given here.
